Reference: ChEMBL document CHEMBL2218924, “A broad activity screen in support of a chemogenomic map for kinase signalling research and drug discovery” (Biochem J, 2013)

How the values were obtained:
[1] = target: Vascular endothelial growth factor receptor 3 (Homo sapiens) (UniProt P35916); settings: at 10 µM
[2] = target: Macrophage colony-stimulating factor 1 receptor (Homo sapiens) (UniProt P07333); settings: at 1 µM
[3] = target: Macrophage colony-stimulating factor 1 receptor (Homo sapiens) (UniProt P07333); settings: at 10 µM
[4] = target: Tyrosine-protein kinase Fyn (Homo sapiens) (UniProt P06241); settings: at 1 µM
[5] = target: Tyrosine-protein kinase Fyn (Homo sapiens) (UniProt P06241); settings: at 10 µM
[6] = target: T1, Mitogen-activated protein kinase kinase kinase kinase 2 (Homo sapiens) (UniProt Q12851); settings: at 1 µM
T1 sequence (whole entry): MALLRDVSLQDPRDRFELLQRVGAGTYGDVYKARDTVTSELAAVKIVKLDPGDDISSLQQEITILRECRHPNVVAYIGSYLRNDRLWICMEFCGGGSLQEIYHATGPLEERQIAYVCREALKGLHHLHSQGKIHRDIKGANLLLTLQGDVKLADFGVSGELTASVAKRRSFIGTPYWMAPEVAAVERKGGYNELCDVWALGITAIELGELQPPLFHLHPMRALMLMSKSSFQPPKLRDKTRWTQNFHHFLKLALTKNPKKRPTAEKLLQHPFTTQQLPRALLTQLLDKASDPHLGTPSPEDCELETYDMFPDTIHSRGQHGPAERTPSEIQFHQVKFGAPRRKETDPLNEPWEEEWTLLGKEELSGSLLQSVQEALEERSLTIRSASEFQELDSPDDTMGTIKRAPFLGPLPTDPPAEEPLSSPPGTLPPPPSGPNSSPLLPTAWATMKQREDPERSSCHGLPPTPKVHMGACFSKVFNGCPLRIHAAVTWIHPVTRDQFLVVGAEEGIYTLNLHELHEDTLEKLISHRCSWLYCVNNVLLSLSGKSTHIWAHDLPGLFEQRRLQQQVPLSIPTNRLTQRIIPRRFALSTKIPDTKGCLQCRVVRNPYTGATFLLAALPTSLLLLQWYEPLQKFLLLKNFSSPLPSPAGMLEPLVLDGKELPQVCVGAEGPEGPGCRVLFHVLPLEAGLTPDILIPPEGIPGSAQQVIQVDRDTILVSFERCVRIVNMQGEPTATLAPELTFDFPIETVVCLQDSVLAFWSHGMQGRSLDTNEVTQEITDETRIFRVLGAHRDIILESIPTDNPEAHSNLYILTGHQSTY

[7] = target: T1, Mitogen-activated protein kinase kinase kinase kinase 2 (Homo sapiens); settings: at 10 µM
[8] = target: G protein-coupled receptor kinase 5 (Homo sapiens) (UniProt P34947); settings: at 10 µM
[9] = target: G protein-coupled receptor kinase 6 (Homo sapiens) (UniProt P43250); settings: at 10 µM
[10] = target: T2, Rhodopsin kinase GRK7 (Homo sapiens) (UniProt Q8WTQ7); settings: at 1 µM
T2 sequence (whole entry): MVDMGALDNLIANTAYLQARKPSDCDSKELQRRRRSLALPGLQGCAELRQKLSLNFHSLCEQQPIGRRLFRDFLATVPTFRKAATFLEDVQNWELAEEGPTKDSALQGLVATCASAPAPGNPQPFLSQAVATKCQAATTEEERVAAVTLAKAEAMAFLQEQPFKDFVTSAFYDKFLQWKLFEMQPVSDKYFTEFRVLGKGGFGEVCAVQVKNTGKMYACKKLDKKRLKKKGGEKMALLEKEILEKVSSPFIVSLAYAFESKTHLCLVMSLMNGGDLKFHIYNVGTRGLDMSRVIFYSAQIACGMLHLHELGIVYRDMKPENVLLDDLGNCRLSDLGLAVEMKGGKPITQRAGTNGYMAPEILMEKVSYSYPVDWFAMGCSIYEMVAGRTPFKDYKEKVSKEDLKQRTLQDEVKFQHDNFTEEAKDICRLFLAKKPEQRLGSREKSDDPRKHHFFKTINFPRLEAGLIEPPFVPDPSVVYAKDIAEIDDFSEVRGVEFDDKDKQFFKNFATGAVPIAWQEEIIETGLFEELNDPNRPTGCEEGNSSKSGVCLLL

[11] = target: T2, Rhodopsin kinase GRK7 (Homo sapiens); settings: at 10 µM
[12] = target: Glycogen synthase kinase-3 alpha (Homo sapiens) (UniProt P49840); settings: at 10 µM
[13] = target: Homeodomain-interacting protein kinase 1 (Homo sapiens) (UniProt Q86Z02); settings: at 1 µM
[14] = target: Homeodomain-interacting protein kinase 1 (Homo sapiens) (UniProt Q86Z02); settings: at 10 µM
[15] = target: Homeodomain-interacting protein kinase 2 (Homo sapiens) (UniProt Q9H2X6); settings: at 1 µM
[16] = target: Homeodomain-interacting protein kinase 2 (Homo sapiens) (UniProt Q9H2X6); settings: at 10 µM
[17] = target: Homeodomain-interacting protein kinase 3 (Homo sapiens) (UniProt Q9H422); settings: at 1 µM
[18] = target: Glycogen synthase kinase-3 beta (Homo sapiens) (UniProt P49841); settings: at 1 µM
[19] = target: Glycogen synthase kinase-3 beta (Homo sapiens) (UniProt P49841); settings: at 10 µM
[20] = target: Glycogen synthase kinase-3 alpha (Homo sapiens) (UniProt P49840); settings: at 1 µM

Tyrosine-protein kinase Fyn (Homo sapiens), sequence (P06241 2-537 limits assumed): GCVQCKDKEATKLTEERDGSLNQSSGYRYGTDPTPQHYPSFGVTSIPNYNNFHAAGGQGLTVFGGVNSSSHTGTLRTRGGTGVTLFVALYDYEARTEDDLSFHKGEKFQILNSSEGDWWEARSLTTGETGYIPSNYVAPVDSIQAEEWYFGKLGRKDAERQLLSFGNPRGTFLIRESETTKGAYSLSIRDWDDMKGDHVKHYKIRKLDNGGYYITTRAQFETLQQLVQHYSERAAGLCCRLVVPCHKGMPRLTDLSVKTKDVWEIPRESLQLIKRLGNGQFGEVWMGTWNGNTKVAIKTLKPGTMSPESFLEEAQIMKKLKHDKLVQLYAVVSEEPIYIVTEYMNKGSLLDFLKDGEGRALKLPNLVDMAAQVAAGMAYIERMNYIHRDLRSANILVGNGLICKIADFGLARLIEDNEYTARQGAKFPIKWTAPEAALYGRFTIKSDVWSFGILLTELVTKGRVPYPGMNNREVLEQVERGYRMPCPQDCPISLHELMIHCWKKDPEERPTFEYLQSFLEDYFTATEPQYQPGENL
Homeodomain-interacting protein kinase 3 (Homo sapiens), sequence (Q9H422 whole entry, looked up): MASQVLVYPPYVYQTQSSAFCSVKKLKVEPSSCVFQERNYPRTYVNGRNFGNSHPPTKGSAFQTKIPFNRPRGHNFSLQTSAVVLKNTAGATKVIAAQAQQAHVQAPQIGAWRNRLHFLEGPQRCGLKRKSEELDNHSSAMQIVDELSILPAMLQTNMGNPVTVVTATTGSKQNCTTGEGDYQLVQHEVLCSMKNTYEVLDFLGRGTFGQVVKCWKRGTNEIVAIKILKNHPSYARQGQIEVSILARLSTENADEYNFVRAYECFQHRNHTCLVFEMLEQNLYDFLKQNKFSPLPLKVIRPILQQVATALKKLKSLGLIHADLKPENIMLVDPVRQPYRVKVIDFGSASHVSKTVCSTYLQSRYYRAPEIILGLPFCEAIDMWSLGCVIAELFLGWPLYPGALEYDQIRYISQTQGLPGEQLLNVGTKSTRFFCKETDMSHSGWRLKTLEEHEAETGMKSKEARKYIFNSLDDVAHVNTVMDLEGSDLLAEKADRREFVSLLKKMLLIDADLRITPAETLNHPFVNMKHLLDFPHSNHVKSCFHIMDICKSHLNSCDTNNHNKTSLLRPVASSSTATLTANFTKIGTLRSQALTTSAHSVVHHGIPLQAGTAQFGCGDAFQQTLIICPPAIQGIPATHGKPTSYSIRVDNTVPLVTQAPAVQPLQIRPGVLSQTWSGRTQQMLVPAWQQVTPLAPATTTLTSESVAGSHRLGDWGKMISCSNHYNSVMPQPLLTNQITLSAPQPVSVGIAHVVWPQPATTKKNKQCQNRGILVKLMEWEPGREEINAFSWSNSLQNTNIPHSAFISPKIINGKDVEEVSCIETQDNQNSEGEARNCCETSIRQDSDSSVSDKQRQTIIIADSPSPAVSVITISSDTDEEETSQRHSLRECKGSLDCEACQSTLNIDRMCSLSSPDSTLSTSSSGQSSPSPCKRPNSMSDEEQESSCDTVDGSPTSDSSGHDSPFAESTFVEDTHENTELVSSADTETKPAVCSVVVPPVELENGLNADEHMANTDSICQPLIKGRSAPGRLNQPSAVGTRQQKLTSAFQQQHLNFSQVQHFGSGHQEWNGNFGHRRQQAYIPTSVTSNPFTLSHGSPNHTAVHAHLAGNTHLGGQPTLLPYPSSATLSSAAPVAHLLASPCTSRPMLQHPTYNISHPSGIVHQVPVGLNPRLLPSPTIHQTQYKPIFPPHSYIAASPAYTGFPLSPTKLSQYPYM
Glycogen synthase kinase-3 alpha (Homo sapiens), sequence (P49840 2-483 limits assumed): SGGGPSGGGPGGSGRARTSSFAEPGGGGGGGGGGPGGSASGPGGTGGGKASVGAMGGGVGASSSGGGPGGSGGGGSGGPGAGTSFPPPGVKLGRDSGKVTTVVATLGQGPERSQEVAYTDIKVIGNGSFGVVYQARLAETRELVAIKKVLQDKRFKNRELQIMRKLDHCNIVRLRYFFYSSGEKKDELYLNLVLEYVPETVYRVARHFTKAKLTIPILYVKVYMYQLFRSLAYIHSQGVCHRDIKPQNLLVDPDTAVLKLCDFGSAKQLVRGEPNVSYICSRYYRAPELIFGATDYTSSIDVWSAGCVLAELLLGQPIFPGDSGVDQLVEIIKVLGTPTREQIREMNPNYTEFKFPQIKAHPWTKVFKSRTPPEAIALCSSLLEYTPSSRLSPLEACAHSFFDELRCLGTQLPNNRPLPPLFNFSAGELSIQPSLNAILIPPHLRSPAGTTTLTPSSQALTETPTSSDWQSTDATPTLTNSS
G protein-coupled receptor kinase 6 (Homo sapiens), sequence (P43250 whole entry, looked up): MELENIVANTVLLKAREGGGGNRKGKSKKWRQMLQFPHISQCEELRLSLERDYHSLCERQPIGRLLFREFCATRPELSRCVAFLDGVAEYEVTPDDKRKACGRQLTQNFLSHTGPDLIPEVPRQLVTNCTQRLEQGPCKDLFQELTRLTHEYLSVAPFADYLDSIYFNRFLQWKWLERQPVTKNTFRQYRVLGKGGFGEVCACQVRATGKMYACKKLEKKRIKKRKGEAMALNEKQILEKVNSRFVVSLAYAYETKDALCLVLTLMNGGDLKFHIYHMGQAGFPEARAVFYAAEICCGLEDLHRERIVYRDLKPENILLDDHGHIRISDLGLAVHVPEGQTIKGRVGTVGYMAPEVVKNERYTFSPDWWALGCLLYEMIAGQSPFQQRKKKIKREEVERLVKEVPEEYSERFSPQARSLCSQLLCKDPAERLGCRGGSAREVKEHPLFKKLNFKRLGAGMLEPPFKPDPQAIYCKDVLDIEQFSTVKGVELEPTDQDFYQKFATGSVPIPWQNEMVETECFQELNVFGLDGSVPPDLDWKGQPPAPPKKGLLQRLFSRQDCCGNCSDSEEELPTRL
Glycogen synthase kinase-3 beta (Homo sapiens), sequence (P49841 whole entry, looked up): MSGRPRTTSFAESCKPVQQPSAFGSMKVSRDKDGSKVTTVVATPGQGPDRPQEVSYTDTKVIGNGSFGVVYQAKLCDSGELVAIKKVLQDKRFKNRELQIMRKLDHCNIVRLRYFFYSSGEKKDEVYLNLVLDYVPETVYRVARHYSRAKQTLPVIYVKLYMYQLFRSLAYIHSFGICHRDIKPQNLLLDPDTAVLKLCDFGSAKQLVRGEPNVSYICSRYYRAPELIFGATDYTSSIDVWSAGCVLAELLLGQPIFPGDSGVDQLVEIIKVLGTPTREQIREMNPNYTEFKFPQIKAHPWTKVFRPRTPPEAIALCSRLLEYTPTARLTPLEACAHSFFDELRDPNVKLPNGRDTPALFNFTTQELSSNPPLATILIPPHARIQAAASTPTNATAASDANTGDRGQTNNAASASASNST
Homeodomain-interacting protein kinase 1 (Homo sapiens), sequence (Q86Z02 whole entry, looked up): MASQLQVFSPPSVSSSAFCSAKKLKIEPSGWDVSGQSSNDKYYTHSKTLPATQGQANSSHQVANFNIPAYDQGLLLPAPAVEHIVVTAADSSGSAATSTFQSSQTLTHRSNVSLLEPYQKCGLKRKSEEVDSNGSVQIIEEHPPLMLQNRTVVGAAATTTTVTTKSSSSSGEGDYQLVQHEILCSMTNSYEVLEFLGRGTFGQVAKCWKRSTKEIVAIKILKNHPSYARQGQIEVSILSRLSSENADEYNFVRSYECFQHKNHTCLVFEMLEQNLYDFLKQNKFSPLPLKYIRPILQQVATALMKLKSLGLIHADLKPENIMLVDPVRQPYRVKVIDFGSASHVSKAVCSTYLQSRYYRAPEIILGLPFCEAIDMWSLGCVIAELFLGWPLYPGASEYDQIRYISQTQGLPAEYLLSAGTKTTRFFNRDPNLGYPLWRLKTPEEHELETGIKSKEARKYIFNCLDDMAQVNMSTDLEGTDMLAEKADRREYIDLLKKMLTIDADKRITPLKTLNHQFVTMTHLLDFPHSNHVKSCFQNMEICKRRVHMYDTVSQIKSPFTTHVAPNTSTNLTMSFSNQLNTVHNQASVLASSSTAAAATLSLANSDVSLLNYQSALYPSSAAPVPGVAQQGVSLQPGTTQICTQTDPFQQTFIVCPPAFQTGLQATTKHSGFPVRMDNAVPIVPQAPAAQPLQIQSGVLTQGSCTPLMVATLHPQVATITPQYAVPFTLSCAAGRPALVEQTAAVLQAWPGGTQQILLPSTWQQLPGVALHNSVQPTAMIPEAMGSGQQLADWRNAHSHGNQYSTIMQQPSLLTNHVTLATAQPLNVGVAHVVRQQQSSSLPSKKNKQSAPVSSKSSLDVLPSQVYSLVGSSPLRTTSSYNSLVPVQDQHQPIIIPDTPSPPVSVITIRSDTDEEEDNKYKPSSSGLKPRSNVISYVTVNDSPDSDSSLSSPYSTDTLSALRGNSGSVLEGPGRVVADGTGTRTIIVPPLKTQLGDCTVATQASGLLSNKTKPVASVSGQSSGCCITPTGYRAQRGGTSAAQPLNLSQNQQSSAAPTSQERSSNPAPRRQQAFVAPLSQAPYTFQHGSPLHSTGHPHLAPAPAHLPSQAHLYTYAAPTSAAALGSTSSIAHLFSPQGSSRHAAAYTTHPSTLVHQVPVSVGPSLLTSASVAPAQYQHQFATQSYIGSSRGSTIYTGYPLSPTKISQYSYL
G protein-coupled receptor kinase 5 (Homo sapiens), sequence (P34947 whole entry, looked up): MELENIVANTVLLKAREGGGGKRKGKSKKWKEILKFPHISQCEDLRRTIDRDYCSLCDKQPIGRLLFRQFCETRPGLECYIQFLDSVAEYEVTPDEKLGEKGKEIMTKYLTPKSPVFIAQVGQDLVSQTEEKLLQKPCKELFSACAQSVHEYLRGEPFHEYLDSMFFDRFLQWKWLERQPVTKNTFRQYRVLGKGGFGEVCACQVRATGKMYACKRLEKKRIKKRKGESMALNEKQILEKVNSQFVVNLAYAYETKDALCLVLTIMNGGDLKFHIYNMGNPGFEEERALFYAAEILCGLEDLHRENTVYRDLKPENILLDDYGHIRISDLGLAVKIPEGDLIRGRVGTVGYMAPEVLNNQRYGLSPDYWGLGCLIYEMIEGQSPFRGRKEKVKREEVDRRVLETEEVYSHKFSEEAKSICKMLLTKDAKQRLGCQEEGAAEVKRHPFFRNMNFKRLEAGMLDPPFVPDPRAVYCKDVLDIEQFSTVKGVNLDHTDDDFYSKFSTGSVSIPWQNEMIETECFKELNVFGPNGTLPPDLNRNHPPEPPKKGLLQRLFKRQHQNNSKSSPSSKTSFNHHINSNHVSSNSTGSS

SMILES | residual activity [1] [%] | residual activity [2] [%] | residual activity [3] [%] | residual activity [4] [%] | residual activity [5] [%] | residual activity [6] [%] | residual activity [7] [%] | residual activity [8] [%] | residual activity [9] [%] | residual activity [10] [%] | residual activity [11] [%] | residual activity [12] [%] | residual activity [13] [%] | residual activity [14] [%] | residual activity [15] [%] | residual activity [16] [%] | residual activity [17] [%] | residual activity [18] [%] | residual activity [19] [%] | residual activity [20] [%]
O=C(NC(NC(=S)Nc1ccc(F)c([N+](=O)[O-])c1)C(Cl)(Cl)Cl)C(c1ccccc1)c1ccccc1 (stereo unspecified) | 76 | 89 | 71 | 104 | 58 | 88 | 74 | 100 | 87 | 86 | 98 | 89 | 99 | 93 | 104 | 77 | 96 | – | – | –
CCOC(=O)c1c(C)[nH]c(/C=C2\C(=O)Nc3ccccc32)c1C | 3 | 20 | 9 | 87 | 99 | 89 | 77 | – | 94 | – | – | 129 | – | – | – | – | – | 99 | 80 | –
Nc1ncnc2c1c(-c1ccc(Oc3ccccc3)cc1)cn2C1CCCC1 | 0 | 18 | 1 | 0 | 0 | 87 | 54 | 89 | 73 | 87 | 69 | 112 | 86 | 98 | 96 | 75 | 86 | 88 | – | 104
CC(C)c1nn(-c2c(Cl)cccc2Cl)c2nc(Cc3ccc(OCCO)cc3)[nH]c(=O)c12 | 56 | 62 | 51 | 67 | 74 | 99 | 70 | 78 | 86 | 93 | 80 | 13 | 104 | 98 | 99 | 89 | 107 | 51 | 45 | 66
O=C(c1cc2cc(O)ccc2[nH]1)c1cc2cc(O)ccc2[nH]1 | 1 | 54 | 10 | 7 | 1 | 24 | 4 | 82 | 78 | 75 | 54 | 26 | – | – | 83 | 28 | 76 | 59 | 20 | –
O=C1NC(=O)c2c1c1c3ccccc3[nH]c1n1cncc21 | 2 | 26 | 23 | 51 | 42 | 58 | 53 | 70 | 75 | 84 | 76 | 4 | 77 | 58 | 30 | 13 | 61 | 26 | 29 | 7
CC(C)(C)c1nc2c3ccc(F)cc3c3c(=O)[nH]ccc3c2[nH]1 | 16 | 54 | 18 | – | – | 19 | 11 | 66 | 68 | – | – | – | – | 98 | 65 | 21 | 79 | – | – | –
COc1ccc2c(c1)c(C1=C(c3c[nH]c4ccccc34)C(=O)NC1=O)cn2CCCN(C)C | 0 | 59 | 36 | – | 60 | 75 | 30 | 51 | – | – | 44 | -1 | – | 34 | 57 | 13 | 72 | 30 | 4 | 15
O=C1NC(=O)C(c2cn(CCCn3ccnc3)c3ccccc23)=C1Nc1ccccc1 | 9 | 66 | 40 | – | – | 54 | 13 | 30 | 59 | 75 | 22 | 1 | – | – | – | – | – | 14 | 3 | 14
O=C(Nc1ccc(Cl)cc1)c1ccccc1NCc1ccncc1 | 0 | 1 | 0 | 102 | 70 | – | 58 | – | – | – | – | 130 | – | – | – | – | – | – | – | 118
CN([C@@H](Cc1ccc(OS(=O)(=O)c2cccc3cnccc23)cc1)C(=O)N1CCN(c2ccccc2)CC1)S(=O)(=O)c1cccc2cnccc12 | – | – | – | – | – | – | – | – | – | – | 85 | – | – | – | – | – | – | – | – | –
CC(C)(C)n1nc(Cc2cccc3ccccc23)c2c(N)ncnc21 | 5 | 59 | 6 | 30 | 3 | – | 44 | 96 | – | 98 | 56 | 130 | 95 | 107 | 101 | 110 | 93 | 103 | 65 | 116
COc1cc2ncnc(Nc3cccc(Cl)c3)c2cc1OC | 6 | 88 | 38 | 41 | 6 | – | 50 | – | – | 106 | – | 121 | – | – | – | – | 110 | – | – | 101
CC(C)N(CCC(=O)c1ccc2ccccc2c1)Cc1ccccc1 | – | – | 125 | 88 | 88 | 82 | 80 | – | – | – | – | 135 | – | – | – | – | 86 | – | – | –
NC(=O)c1cccc(-c2cc(Nc3ccc(OC(F)(F)F)cc3)ncn2)c1 | 81 | 74 | 73 | – | 78 | – | 88 | – | 100 | – | – | 82 | – | – | – | – | – | – | 64 | 98
O=c1c(-c2ccc(F)cc2)c(-c2ccncc2)[nH]n1-c1ccc(Cl)cc1 | 20 | – | 61 | – | 66 | – | – | 100 | 100 | – | – | 69 | – | – | – | 99 | – | 102 | 56 | –
